Calls of active or inactive are those of the source. The calls were made as follows: active = hit-call score of the fitted dose curve at least 0.9, where 1 is the maximum; inactive = score below 0.9.
Assays:
[1] = molecular target: Transcription factor E2F1 (Homo sapiens) (UniProt Q01094); assay: ATG_E2F_CIS: Attagene CIS-FACTORIAL HepG2 Assay for human E2F Transcription Factor 1 (AID 2282935); details: HepG2 Attagene cis-reporter, E2F reporter RNA transcripts; actives raise or lower the signal
In short: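 Cis-element reporter mRNA induction in transiently transfected HepG2, 24 h exposure. Activity fitted in both directions relative to DMSO negative control.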

[2] = ATG_E_Box_CIS: Attagene CIS-FACTORIAL HepG2 Assay for human Enhancer Box (E-box) (AID 2282936); details: HepG2 E-box cis-reporter transcription, actives raise or lower the signal
In short: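 Cells: HepG2 (human liver), transient MRTU transfection. Exposure 24 h. RNA → oligo(dT) RT → PCR → 6-FAM label → HpaI → CE. Activity fitted both directions relative to DMSO.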

[3] = ATG_M_61_CIS: Attagene CIS-FACTORIAL HepG2 Assay for M61 Transcription Factor (Internal Marker) (AID 2282937); details: HepG2 Attagene CIS-FACTORIAL M61 internal marker reporter; actives raise or lower the signal
In short: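 HepG2 cells transiently transfected with cis-element-driven multiple reporter transcription units, dosed for 24 h. Reporter mRNA measured by RT-PCR, 6-FAM primer-extension labelling, HpaI digestion and capillary electrophoresis; bidirectional fit versus DMSO baseline.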

[4] = ATG_EGR_CIS: Attagene CIS-FACTORIAL HepG2 Assay for human Early Growth Response 1 (EGR1) (AID 2282938); details: HepG2 Attagene CIS-FACTORIAL EGR reporter mRNA; actives raise or lower the signal
In short: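 HepG2 cells transiently transfected with cis-promoter-driven multiplexed reporter transcription units; reporter mRNA measured 24 h after compound dosing by RT-PCR, 6-FAM primer extension, HpaI digestion and capillary electrophoresis. Bidirectional fit versus DMSO baseline.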

[5] = ATG_M_19_CIS: Attagene CIS-FACTORIAL HepG2 Assay for M19 Transcription Factor (Internal Marker) (AID 2282939); details: HepG2 Attagene CIS-FACTORIAL M19 internal marker reporter; actives raise or lower the signal
In short: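 HepG2, MRTU transient transfection, 24 h dosing. Total RNA → RT-PCR → 6-FAM primer extension → HpaI digest → CE fluorescence. Bidirectional curve fit, DMSO negative control.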

[6] = ATG_ERE_CIS: Attagene CIS-FACTORIAL HepG2 Assay for Estrogen Response Element (ERE) (AID 2282940); details: HepG2 ERE cis-reporter, Attagene RNA transcript; actives raise or lower the signal
In short: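 After a 24 h chemical treatment, RNA from reporter-transfected HepG2 cells is reverse-transcribed, PCR-amplified and fluorescently labelled. Fragments separated by capillary electrophoresis give reporter signal; DMSO serves as negative control.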

[7] = ATG_Ets_CIS: Attagene CIS-FACTORIAL HepG2 Assay for human Erythroblast Transformation Specific (ETS) (AID 2282941); details: HepG2 ETS cis-reporter transcription, actives raise or lower the signal
In short: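 HepG2 cells transiently transfected with cis-promoter reporter transcription units were dosed for 24 h; reporter mRNA was measured by RT-PCR, 6-FAM primer extension, HpaI digestion and capillary electrophoresis, with bidirectional fitting against DMSO baseline.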

[8] = molecular target: Hepatocyte nuclear factor 3-beta (Homo sapiens) (UniProt Q9Y261); assay: ATG_FoxA2_CIS: Attagene CIS-FACTORIAL HepG2 Assay for human Forkhead box A2 (FOXA2) (AID 2282942); details: HepG2 cis-reporter transcription factor activity, 24 h; actives raise or lower the signal
Hepatocyte nuclear factor 3-beta (Homo sapiens), sequence (Q9Y261 whole entry, looked up): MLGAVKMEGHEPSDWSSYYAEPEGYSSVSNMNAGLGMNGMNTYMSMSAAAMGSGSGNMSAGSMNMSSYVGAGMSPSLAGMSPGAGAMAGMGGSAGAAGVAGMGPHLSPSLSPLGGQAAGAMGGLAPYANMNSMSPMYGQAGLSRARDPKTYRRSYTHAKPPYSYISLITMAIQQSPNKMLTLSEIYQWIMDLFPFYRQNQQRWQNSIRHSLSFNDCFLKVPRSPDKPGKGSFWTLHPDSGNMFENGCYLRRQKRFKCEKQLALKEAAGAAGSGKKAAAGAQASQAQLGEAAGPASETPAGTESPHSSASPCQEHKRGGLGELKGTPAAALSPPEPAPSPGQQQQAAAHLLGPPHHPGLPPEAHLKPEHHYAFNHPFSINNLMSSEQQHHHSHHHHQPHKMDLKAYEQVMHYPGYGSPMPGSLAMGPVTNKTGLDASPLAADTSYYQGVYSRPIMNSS
In short: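 HepG2 cells transiently transfected with multiple cis-regulated reporter transcription units, dosed for 24 h. Reporter mRNA measured by RT-PCR, 6-FAM labelling, HpaI digestion and capillary electrophoresis; bidirectional fitting against DMSO baseline.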

[9] = ATG_FoxO_CIS: Attagene CIS-FACTORIAL HepG2 Assay for human Forkhead box O (FoxO) (AID 2282943); details: HepG2 Attagene cis-reporter, FoxO element, mRNA; actives raise or lower the signal
In short: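 Endogenous transcription factor activity read from multiplexed cis-promoter reporter transcripts in transiently transfected HepG2, 24 h after dosing. Reporter RNA measured via RT-PCR plus capillary electrophoresis of FAM-labeled products; gain or loss relative to DMSO.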

[10] = ATG_GATA_CIS: Attagene CIS-FACTORIAL HepG2 Assay for human GATA Binding Protein (AID 2282944); details: HepG2 GATA cis-element reporter, Attagene multiplex mRNA; actives raise or lower the signal
In short: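 Cells: HepG2, transiently transfected with cis-regulated reporter transcription units. Exposure: 24 h. Detection: RT-PCR plus capillary electrophoresis of FAM-labeled fragments. Analysis: bidirectional, DMSO as baseline.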

[11] = ATG_GLI_CIS: Attagene CIS-FACTORIAL HepG2 Assay for human Zinc Finger Protein GLI1 (AID 2282945); details: HepG2, Attagene cis-factorial reporter mRNA, GLI element; actives raise or lower the signal
In short: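 Bidirectional curve fits relative to DMSO, using reporter mRNA levels from RT-PCR plus capillary electrophoresis. Cells were HepG2 transiently carrying cis-regulated reporter constructs, harvested 24 h after dosing.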

[12] = molecular target: Bile acid receptor (Homo sapiens) (UniProt Q96RI1); assay: ATG_IR1_CIS: Attagene CIS-FACTORIAL HepG2 Assay for human Nuclear Receptor Subfamily 1 Group H Member 4 (NR1H4), IR1 submotif (AID 2282946); details: IR1 reporter transcription, actives raise or lower the signal
Bile acid receptor (Homo sapiens), sequence (Q96RI1 whole entry, looked up, the tested form may be a part): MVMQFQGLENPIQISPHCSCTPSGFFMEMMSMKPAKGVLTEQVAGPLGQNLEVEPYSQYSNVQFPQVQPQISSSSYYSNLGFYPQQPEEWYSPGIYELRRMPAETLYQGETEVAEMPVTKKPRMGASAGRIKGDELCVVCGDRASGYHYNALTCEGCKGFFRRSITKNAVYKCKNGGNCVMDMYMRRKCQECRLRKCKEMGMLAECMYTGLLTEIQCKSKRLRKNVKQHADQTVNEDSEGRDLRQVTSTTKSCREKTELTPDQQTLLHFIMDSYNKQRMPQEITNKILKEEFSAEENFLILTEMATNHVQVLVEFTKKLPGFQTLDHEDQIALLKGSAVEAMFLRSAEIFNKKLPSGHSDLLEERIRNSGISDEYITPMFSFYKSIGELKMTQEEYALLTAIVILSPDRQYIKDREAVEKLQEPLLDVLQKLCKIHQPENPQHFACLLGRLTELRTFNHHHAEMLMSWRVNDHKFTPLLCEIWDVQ
In short: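 Cells (human HepG2) carry transiently transfected cis-promoter reporter transcription units. Compounds are incubated 24 h, total RNA is reverse-transcribed and amplified, and labelled fragments are resolved by capillary electrophoresis. Curves use DMSO as baseline.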

[13] = ATG_GRE_CIS: Attagene CIS-FACTORIAL HepG2 Assay for human Glucocorticoid Response Elements (GRE) (AID 2282947); details: HepG2 GRE cis-reporter, Attagene multiplex mRNA; actives raise or lower the signal
In short: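 Transient MRTU transfection of human HepG2 liver cells; cis-regulated reporters report endogenous factors. 24 h dosing → RNA isolation → RT-PCR → 6-FAM primer extension → HpaI cut → CE fragment analysis. Bidirectional fit, DMSO negative control.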

[14] = ATG_ISRE_CIS: Attagene CIS-FACTORIAL HepG2 Assay for human Interferon Regulatory Factor 1 (IRF1) binding to an Interferon-Stimulated Response Element (ISRE) (AID 2282948); details: HepG2 ISRE cis-reporter (Attagene), mRNA transcription readout; actives raise or lower the signal
In short: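 HepG2 cells transiently transfected with multiplexed cis-promoter reporter units; after 24 h compound exposure, reporter mRNA quantified by RT-PCR, FAM labelling, HpaI digestion and capillary electrophoresis. Bidirectional fit versus DMSO baseline.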

[15] = ATG_M_32_CIS: Attagene CIS-FACTORIAL HepG2 Assay for M32 Transcription Factor (Internal Marker) (AID 2282949); details: HepG2 Attagene cis-factorial M32 reporter, mRNA; actives raise or lower the signal;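 also: background control marker of the multiplexed CIS panel rather than a real target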
In short: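 Fluorescent capillary electrophoresis peaks of HpaI-digested, FAM-labelled RT-PCR reporter products give the signal. Source: transiently transfected human liver HepG2 cells, 24 h after chemical dosing; bidirectional fitting against DMSO.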

[16] = ATG_M_06_CIS: Attagene CIS-FACTORIAL HepG2 Assay for M06 Transcription Factor (Internal Marker) (AID 2282950); details: HepG2 Attagene CIS-FACTORIAL M06 internal marker reporter; actives raise or lower the signal
In short: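 Measured 24 h post-dosing in transiently transfected HepG2 cells, this internal-marker endpoint reports reporter mRNA via RT-PCR with fluorescent primer extension and capillary electrophoresis. DMSO served as negative control and baseline for bidirectional fitting.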

[17] = molecular target: Heat shock factor protein 1 (Homo sapiens) (UniProt Q00613); assay: ATG_HSE_CIS: Attagene CIS-FACTORIAL HepG2 Assay for human Heat Shock Transcription Factor 1 (HSE) (AID 2282953); details: HepG2 HSE cis-reporter, Attagene RNA transcription; actives raise or lower the signal
Heat shock factor protein 1 (Homo sapiens), sequence (Q00613 whole entry, looked up): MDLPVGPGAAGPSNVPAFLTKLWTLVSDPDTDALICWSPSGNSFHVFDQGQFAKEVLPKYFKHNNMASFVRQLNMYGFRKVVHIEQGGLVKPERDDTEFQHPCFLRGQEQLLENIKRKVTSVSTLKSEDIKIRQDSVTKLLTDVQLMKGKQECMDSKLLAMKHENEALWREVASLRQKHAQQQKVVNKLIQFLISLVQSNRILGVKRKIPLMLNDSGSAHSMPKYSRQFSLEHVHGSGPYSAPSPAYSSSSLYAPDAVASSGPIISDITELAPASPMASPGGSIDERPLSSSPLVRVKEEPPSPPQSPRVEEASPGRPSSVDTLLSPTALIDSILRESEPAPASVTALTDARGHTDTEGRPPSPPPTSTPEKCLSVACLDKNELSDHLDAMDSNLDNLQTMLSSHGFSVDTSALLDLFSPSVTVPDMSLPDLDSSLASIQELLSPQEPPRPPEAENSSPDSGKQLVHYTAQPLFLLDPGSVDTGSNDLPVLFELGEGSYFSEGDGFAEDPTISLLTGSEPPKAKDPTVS
In short: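 Reporter mRNA induction in HepG2 is measured 24 h after dosing, using transiently transfected multiplexed cis-regulated reporter units. Signal comes from capillary electrophoresis of labelled RT-PCR products, with DMSO as negative control.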

[18] = ATG_MRE_CIS: Attagene CIS-FACTORIAL HepG2 Assay for human Metal Responsive Element (MRE) (AID 2282954); details: HepG2 MRE cis-reporter transcription, Attagene multiplex; actives raise or lower the signal
In short: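 Transient MRTU transfection of HepG2 (FuGene 6); 24 h dosing; total RNA → oligo(dT) RT, PCR, 6-FAM primer extension, HpaI cut, CE. Bidirectional fit vs DMSO.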

[19] = molecular target: Hypoxia-inducible factor 1-alpha (Homo sapiens) (UniProt Q16665); assay: ATG_HIF1a_CIS: Attagene CIS-FACTORIAL HepG2 Assay for human Hypoxia Inducible Factor 1 (HIF1A) (AID 2282951); details: HepG2 Attagene cis-factorial HIF1a reporter transcription; actives raise or lower the signal
Hypoxia-inducible factor 1-alpha (Homo sapiens), sequence (Q16665 whole entry, looked up): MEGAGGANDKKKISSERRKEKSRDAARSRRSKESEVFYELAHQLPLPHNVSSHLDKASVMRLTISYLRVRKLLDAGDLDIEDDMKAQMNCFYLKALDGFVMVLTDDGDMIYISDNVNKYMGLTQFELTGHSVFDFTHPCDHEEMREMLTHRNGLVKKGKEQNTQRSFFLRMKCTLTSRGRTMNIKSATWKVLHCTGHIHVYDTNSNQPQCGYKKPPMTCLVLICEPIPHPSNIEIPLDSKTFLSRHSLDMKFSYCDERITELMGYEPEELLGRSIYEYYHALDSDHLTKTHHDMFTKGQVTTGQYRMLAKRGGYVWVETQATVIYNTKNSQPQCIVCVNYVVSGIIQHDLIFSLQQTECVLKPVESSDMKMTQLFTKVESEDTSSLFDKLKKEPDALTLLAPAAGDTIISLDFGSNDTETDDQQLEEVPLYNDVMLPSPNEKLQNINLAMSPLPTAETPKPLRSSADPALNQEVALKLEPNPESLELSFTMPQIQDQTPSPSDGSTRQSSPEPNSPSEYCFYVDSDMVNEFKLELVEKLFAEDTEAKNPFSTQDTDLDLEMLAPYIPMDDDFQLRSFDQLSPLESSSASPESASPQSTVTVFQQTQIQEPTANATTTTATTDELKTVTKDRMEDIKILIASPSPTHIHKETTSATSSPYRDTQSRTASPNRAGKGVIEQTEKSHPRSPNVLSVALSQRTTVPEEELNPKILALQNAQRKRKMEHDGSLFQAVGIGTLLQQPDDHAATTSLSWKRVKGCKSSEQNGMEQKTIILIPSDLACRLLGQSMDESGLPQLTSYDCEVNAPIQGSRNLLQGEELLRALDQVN
In short: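 HepG2 cells transiently transfected with multiplexed cis-promoter reporter units; reporter mRNA read 24 h after dosing by RT-PCR, 6-FAM primer-extension labelling, HpaI digestion and capillary electrophoresis. Bidirectional fit versus DMSO baseline.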

[20] = molecular target: Hepatocyte nuclear factor 6 (Homo sapiens) (UniProt Q9UBC0); assay: ATG_HNF6_CIS: Attagene CIS-FACTORIAL HepG2 Assay for human Hepatocyte Nuclear Factor 6 (HNF6) (AID 2282952); details: HepG2 Attagene cis-factorial HNF6 reporter transcription; actives raise or lower the signal
Hepatocyte nuclear factor 6 (Homo sapiens), sequence (Q9UBC0 whole entry, looked up, the tested form may be a part): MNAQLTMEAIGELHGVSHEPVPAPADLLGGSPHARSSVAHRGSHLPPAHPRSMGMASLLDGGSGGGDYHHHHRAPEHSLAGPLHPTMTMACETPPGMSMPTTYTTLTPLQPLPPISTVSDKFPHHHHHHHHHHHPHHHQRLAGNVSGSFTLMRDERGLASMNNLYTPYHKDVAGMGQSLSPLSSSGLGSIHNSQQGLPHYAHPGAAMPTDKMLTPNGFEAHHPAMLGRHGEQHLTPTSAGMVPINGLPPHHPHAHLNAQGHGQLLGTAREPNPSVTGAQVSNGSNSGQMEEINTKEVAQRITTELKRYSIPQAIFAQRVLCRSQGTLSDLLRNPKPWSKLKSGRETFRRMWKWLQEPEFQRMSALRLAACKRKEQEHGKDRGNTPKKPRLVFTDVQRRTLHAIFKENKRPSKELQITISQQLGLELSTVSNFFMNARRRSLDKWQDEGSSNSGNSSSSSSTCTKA
In short: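 Reporter mRNA induction or loss in HepG2 after 24 h exposure; transient cis-MRTU transfection; fragments quantified by capillary electrophoresis; bidirectional analysis, DMSO as negative control.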

Measured: AC50

Transcription factor E2F1 (Homo sapiens), sequence (Q01094 whole entry, looked up): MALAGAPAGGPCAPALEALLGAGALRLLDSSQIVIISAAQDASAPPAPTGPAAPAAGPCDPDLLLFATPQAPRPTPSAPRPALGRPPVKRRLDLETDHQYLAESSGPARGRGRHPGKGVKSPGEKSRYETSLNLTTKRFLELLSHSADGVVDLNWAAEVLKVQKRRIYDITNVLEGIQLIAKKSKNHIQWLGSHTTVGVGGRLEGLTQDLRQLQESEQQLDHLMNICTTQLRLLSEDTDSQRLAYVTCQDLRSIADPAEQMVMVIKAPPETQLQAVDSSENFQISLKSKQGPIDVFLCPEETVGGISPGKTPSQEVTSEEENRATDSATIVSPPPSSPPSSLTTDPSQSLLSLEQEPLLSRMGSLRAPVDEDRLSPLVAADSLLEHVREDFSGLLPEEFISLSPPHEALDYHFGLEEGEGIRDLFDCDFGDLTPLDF

CN1CCc2cccc3c2[C@H]1Cc1ccc(O)c(O)c1-3
active: [2] 2.76 µM | [6] 0.386 µM | [14] 13.3 µM
inactive: [1] | [3] | [4] | [5] | [7] | [8] | [9] | [10] | [11] | [12] | [13] | [15] | [16] | [17] | [18]

CC(CO)(CO)[N+](=O)[O-]
inactive: [1] | [2] | [3] | [4] | [5] | [6] | [7] | [8] | [9] | [10] | [11] | [12] | [13] | [14] | [19] | [18]

CC1(C)CC(=O)CC(C)(C)N1
inactive: [1] | [2] | [3] | [4] | [5] | [6] | [7] | [8] | [9] | [10] | [11] | [13] | [14] | [15] | [16] | [19] | [20] | [17] | [18]

C=C1CC[C@H]2O[C@]2(C)CC[C@@H]2[C@@H]1CC2(C)C
inactive: [1] | [2] | [3] | [4] | [5] | [6] | [7] | [8] | [9] | [10] | [11] | [13] | [14] | [15] | [16] | [19] | [20] | [18]

c1ccc(OCCOc2ccccc2)cc1
active: [19] 26.4 µM
inactive: [1] | [2] | [3] | [4] | [5] | [6] | [7] | [8] | [9] | [10] | [11] | [13] | [14] | [15] | [16] | [20] | [17]

CC/C=C\C#N
inactive: [1] | [2] | [3] | [4] | [5] | [6] | [7] | [8] | [9] | [10] | [11] | [13] | [14] | [15] | [16] | [20] | [17]

CC(C)=CCCC(C)=CC(=O)O
inactive: [1] | [2] | [3] | [4] | [5] | [6] | [7] | [8] | [9] | [10] | [11] | [13] | [14] | [15] | [16] | [19] | [20] | [17] | [18]

CCCc1ccc(O)cc1
active: [6] 26.8 µM
inactive: [1] | [2] | [3] | [4] | [5] | [7] | [8] | [9] | [10] | [11] | [13] | [14] | [15] | [16] | [19] | [20] | [17] | [18]
